Measured values taken from PubChem BioAssay (EPA / NIEHS).
Some structures have more than one record in an assay (separate samples or runs), and their calls can disagree. The source made the active and inactive calls. Rule for the calls: active = hit-call score of the fitted dose curve at least 0.9, where 1 is the maximum; inactive = score below 0.9.

assay: CCTE_Mundy_HCI_Cortical_Synap_Neur_Matur_NeuriteSpotCountPerNeuron: CCTE's Synaptogenesis and Neurite Maturation Assay in rat cortical cells for Neurite Spot Count per Neuron Count, Mundy Lab (AID 2284215)
Protocol: CCTE_Mundy_HCI_Cortical_Synap&Neurite_Matur is a multiplexed, cell-based-readout assay that uses rat primary cortical cells with measurements taken at 288.33 hours after chemical dosing in a microplate: 96-well plate.CCTE_Mundy_HCI_Cortical_Synap_Neur_Matur_NeuriteSpotCountPerNeuron is one of eight components of the CCTE_Mundy_HCI_Cortical_Synap&Neurite_Matur assay. It measures synaptogenesis and neurite maturation related to number of neurite-associated synapses (synaptophysin puncta) per neuron using High Content Imaging of fluorescently labelled markers.[…] Using a type of morphology reporter, loss -of-signal activity can be used to understand developmental effects.
Cells are plated onto 96 well plates and allowed 2 hr for attachment to the substrate. At days in vitro (DIV) 5, Cytosine Arabinoside (AraC) is added to arrest glial cell growth. Chemicals are dosed and a media change is performed at DIV 7 of differentiation and is continued through DIV 12 when the experiment is terminated. Cells are fixed with […] and Hoechst Dye. Cells are stained using Millipore Mouse anti-MAP2MAB3418 (1:800) and Millipore Rabbit anti-Synaptophysinsc-1750 (1:250) primary antibodies and Alexa Fluor-488 goat anti-mouse and AlexaFluor-546 goat anti-rabbit secondary antibodies to label neuronal cell nuclei, synapses and neurites. A Cellomics ArrayScan VTi HCS Reader is used for automated image acquisition and analysis of neurite outgrowth.

Row | SMILES | outcome | AC50
1 | CNC(=O)Oc1cccc2ccccc12 | inactive | 
2 | CO/N=C(/C1=NOCCO1)c1ccccc1Oc1ncnc(Oc2ccccc2Cl)c1F |  | 2.16 µM (active)
3 | CC(C)(C)C(=O)C(Oc1ccc(Cl)cc1)n1cncn1 (centres undefined) |  | 7.48 µM (active)
4 | O=C(Nc1ccccc1-c1ccc(Cl)cc1)c1cccnc1Cl | inactive | 
5 | CN/C(=N\[N+](=O)[O-])NCc1cnc(Cl)s1 | inactive | 
6 | CCOP(=O)(OCC)Oc1nc(Cl)c(Cl)cc1Cl | inactive | 9.92 µM (active)
7 | CC1(C)C(C=C(Cl)Cl)C1C(=O)OC(C#N)c1cccc(Oc2ccccc2)c1 (centres undefined) | inactive | 
8 | C=C(C)CN(CC)c1c([N+](=O)[O-])cc(C(F)(F)F)cc1[N+](=O)[O-] |  | 6.14 µM (active)
9 | CCNC(=O)NC(=O)C(C#N)=NOC | inactive | 
10 | COP(=S)(OC)SCn1nnc2ccccc2c1=O | inactive | 
11 | N#CN=C1SCCN1Cc1ccc(Cl)nc1 | inactive | 
12 | CCN(CC)c1nc(C)cc(OP(=S)(OC)OC)n1 |  | 84.5 µM (active)
13 | CCSC(=O)N1CCCCCC1 | inactive | 
14 | CS(=O)(=O)c1ccc(C(=O)C2C(=O)CCCC2=O)c([N+](=O)[O-])c1 | inactive | 
15 | CS(=O)(=O)c1cc(C(F)(F)F)ccc1C(=O)c1cnoc1C1CC1 | inactive | 
16 | COP(=O)(OC)O/C(C)=C/C(=O)N(C)C | inactive | 
17 | Cc1c(COC(=O)[C@@H]2[C@H](/C=C(\Cl)C(F)(F)F)C2(C)C)cccc1-c1ccccc1 |  | 3.15 µM (active)
18 | COC(=O)N(C(=O)N1CO[C@@]2(C(=O)OC)Cc3cc(Cl)ccc3C2=N1)c1ccc(OC(F)(F)F)cc1 | inactive | 
